For 40 molecules, growth results are on record in PubChem BioAssay (NCI).

Values joined by “and” are separate entries in the source; they are usually repeats but may differ in a detail not shown here. Equal entries are not always repeated. About 83,000 compounds went through this panel and 20% of them were active in at least one assay; those are over-represented in the sample as a whole.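 48-hour exposure, single concentration, 96-well plates; percent growth endpoint where 0 means no net growth. Active: below 10.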 Unmarked numbers belong to inactive results. Active and inactive are the calls of the source.

This experiment deals with MDA-MB-468 breast. In words: NCI-60 one-dose screen, 48 h (100 = growth as untreated, 0 = no growth, -100 = all killed). As to conditions: 10 µM unless noted.
Regarding `O=C(Nc1cc(F)cc2cccnc12)c1cnc(N2CCNCC2)cn1`, the growth was -5.12% (active).

As for `COc1cc(C(=O)O)c(O)c(C(C)(C)C)c1`, the growth is 100%.

`Cc1ccc2c(c1)C(=O)c1c-2c(OCCCN(C)C)nc2ccccc12`: the growth was 28.9%.

With `CCCCNc1cc(-c2cn[nH]c2-c2cc(C)cc(OC)c2)nc(-c2cccnc2)n1`, the growth was 78.4%.

As to `O=[N+]([O-])c1cccc(C(c2ccccc2)c2ccccc2)c1`, the growth was 93.9%.

Regarding `O=C1COc2ccccc2C(=O)N1CCCCNc1ccccc1`, the growth was 94.5%.

Take `Clc1ccc(/C=N\N=c2\scc(-c3ccc(Cl)cc3)n2/N=C/c2ccc(Cl)cc2)cc1`: the growth is 115%.

With `CCCCCN(CCCCC)CC(O)c1cc2c(c3ccccc13)CCCC2` (stereo not given), the growth is 72.1% and 81.2%.

For the molecule `COc1ccc(/C=N/C2=C(C#N)C(c3ccc(N(C)C)cc3)c3ccc4ccccc4c3O2)cc1` (stereo not given), the growth was 84.3%.

For `O=C(CSc1nnc(Cc2ccccc2Nc2c(Cl)cccc2Cl)n1-c1ccccc1)N1N=C(c2ccc3ccccc3c2)CC1c1ccc(Cl)cc1` (stereo not given), the growth was 114%.

For the molecule `Cc1cccc2c1O/C(=C\c1ccc([N+](=O)[O-])o1)C2=O`, the growth is -58.1% (active).

For `O=C1[C@@H]2Cc3c([nH]c4ccccc34)[C@H](c3ccc(Cl)cc3)N2C(=O)CN1C1CCN(Cc2ccccc2)CC1`, the growth is 23.1%.

As for `CCOC(=O)c1[nH]c(=O)c2c(C)nc(-c3ccccc3)cc2c1O`, the growth is 92.9%.

As to `Fc1cnc(NC2CC2)nc1-c1cnc2ccc(N3CCOCC3)cn12`, the growth is -29.6% (active).

Regarding `CC(C)(C)c1cc(NC(=O)Nc2ccc(-c3cn4c5c(sc4n3)CCc3c[nH]cc3-5)cc2)no1`, the growth was 22.6%.

With `CCCC1CCC(=C2C(=O)CCC2=O)O1` (stereo not given), the growth was 88.7%.

Turning to `CCC1=C(c2ccc(OC)cc2)C(C)(C)Oc2c1ccc(O)c2CN1CCCC1`, the growth is -45.1% (active).

On to `Cc1nc2n[nH]c(N)c2nc1C`, for which the growth was 100%.

For `O=C(Nc1nc(Cl)nc(Nc2ccc(N3CCOCC3=O)cc2)n1)c1ccc(Cl)s1`, the growth was 68.1%.

As for `CCOC(=O)c1c(-c2ccc(OC)cc2)c(C#N)c2c(C#N)c(N)nn2c1N`, the growth was 13.2%.

Consider `Cc1ccc(-c2nnc3sc(C4=Cc5ccccc5OC=C4)nn23)cc1`, for which the growth is 109%.

For `COc1ccc(-c2nn(-c3ccccc3)cc2/C=C2/SC(=S)N(C)C2=O)cc1`, the growth was 89.1%.

Take `CC1=CC(=O)CC(C)(C)[C@@]1(O)/C=C/C(C)=C\C(=O)O`: the growth was -45.1% (active).

Take `CCN(CC)CCOC(=O)N1c2ccccc2Sc2ccccc21`: the growth is 96.3%.

Turning to `CCN1C(=O)N(CC)C2C1NC(=S)N2/N=C/C=C/c1ccccc1OC` (stereo not given), the growth is -0.348% (active).

Regarding `CC(=O)O[C@H]1CC[C@@]2(C)[C@@H](CC[C@@H]3[C@@H]2CC[C@]2(C)C=C(C=O)C[C@@H]32)C1`, the growth is 111%.

As for `COc1ccc(NC(=O)c2cccc(-c3cc(=O)c4c(O)c(OC)c(OC)cc4o3)c2)cc1`, the growth is 84.3%.

As to `O=C1c2c(O)ccc(O)c2C(=O)c2c(NCCNCCO)ccc(NCCNCCO)c21`, the growth is -77.2% (active).

Take `COc1ccc(Nc2ccnc(N3CCN(c4ccnc5cc(Cl)ccc45)CC3)n2)cc1`: the growth is -16% (active).

Turning to `COc1cc(NCC(C)(O)CN(CC(C)C)CC(C)C)c2nc(C)ccc2c1` (stereo not given), the growth was -11.4% (active).

As for `c1ccc2[nH]c(-c3cc(-c4ccc5c(c4)OCO5)n[nH]3)nc2c1`, the growth is 51.2%.

On to `O=C(CSc1nccc(Nc2ccc(S(=O)(=O)Nc3ccccn3)cc2)n1)c1ccc(Cl)cc1`, for which the growth was 81.2%.

With `CCOC(=O)C#Cc1c(C(=O)OCC)nnn1[C@@H]1O[C@H](CO)[C@H]2OC3(CCCCC3)O[C@H]21`, the growth was -19.7% (active).

As to `CCCCCCCCCCCCCCCC1=NCC[N+]1(CCO)CCO`, the growth is 55.2%.

`COc1ccc(-c2c(C(=O)NS(C)(=O)=O)n(Cc3cccc(C(F)(F)F)c3)c3ccccc23)cc1`: the growth was 86.6%.

For the molecule `CCCCC(CCc1ccc([N+](=O)[O-])cc1)(C(C)=O)C(=O)OCC` (stereo not given), the growth was 83.8%.

With `CC[N+]1(CC)CC[N+]2(CCCC(C)CC2)CC1` (stereo not given), the growth is 108%.

Turning to `Cc1ccc(NC2=CC(=O)C(=O)c3ccccc32)cc1`, the growth was -12.4% (active).

Regarding `Cc1cc(=O)oc2cc(OCCCOc3ccc(/C=C/C(=O)Nc4ccc(Br)cc4)cc3)ccc12`, the growth was 75.9%.

As for `CCn1c2ccc(O)cc2c2c(C)c3c[n+](C)ccc3c(C)c21`, the growth is -31.2% (active).
